Reference: PubChem BioAssay AID1159580 (chemical genetic matrix, 2015)
Screen size: about 5,500 compounds; about 2,000 (36%) were called active. Not shown: some 18% with an inconclusive outcome. No stated cut-off is given here; in the data, active means normalized growth mostly below about 0.91 (no sharp cut-off); inconclusive means no clear call, values can overlap the other calls; inactive means mostly above about 0.92. Some of the results follow.

Assay: chemical genetic growth profiling, strain panel (AID 1159580);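 further: tested at 20 µM; growth read once vehicle control cultures reached saturation at 30 °C; 1 = growth at the plate median or of vehicle wells; lower values mean less growth of the strain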
Details: S. cerevisiae deletion strains, growth OD
[1] = locus YDL101C, strain DUN1, active compounds read low
[2] = locus YHR030C, strain SLT2, active compounds read low

Measured: normalized growth

NNC(=O)c1ccccc1O
inactive: locus YBR229C, strain ROT2, active compounds read low 0.986 | [1] 0.975 | locus YDL134C, strain PPH21, active compounds read low 0.988 | locus YDR150W, strain NUM1, active compounds read low 0.892 | locus YEL061C, strain CIN8, active compounds read low 0.965 | locus YGR078C, strain PAC10, active compounds read low 1.01 | locus YGR229C, strain SMI1, active compounds read low 0.989 | [2] 1.03 | locus YHR087W, strain rtc3, active compounds read low 0.99 | locus YJR043C, strain POL32, active compounds read low 0.96 | locus YJR075W, strain HOC1, active compounds read low 1.02 | locus YKL190W, strain CNB1, active compounds read low 0.983 | locus YLR039C, strain RIC1, active compounds read low 0.958 | locus YLR058C, strain SHM2 (second series), active compounds read low 1 | locus YLR085C, strain ARP6, active compounds read low 0.962 | locus YLR262C, strain YPT6, active compounds read low 0.975 | locus YML094W, strain GIM5, active compounds read low 0.963 | locus YMR219W, strain ESC1, active compounds read low 0.996 | locus YMR263W, strain SAP30, active compounds read low 1.01 | locus YNL153C, strain GIM3, active compounds read low 1.01 | locus YNL298W, strain CLA4 (second series), active compounds read low 0.976 | locus YNL322C, strain KRE1, active compounds read low 1.01 | locus YNR030W, strain Alg12, active compounds read low 1.01 | locus YPL055C, strain LGE1, active compounds read low 0.916 | locus YPL241C, strain CIN2, active compounds read low 1.11 | locus YPR135W, strain CTF4, active compounds read low 0.956

N#Cc1ccc(NC(=O)Nc2cccc3ccccc23)cc1
inactive: locus YAR019C, strain CDC15, active compounds read low 0.965 | locus YBL105C, strain PKC1, active compounds read low 0.974 | locus YBR135W, strain CKS1, active compounds read low 0.96 | locus YBR136W, strain MEC1, active compounds read low 0.971 | locus YBR160W, strain CDC28, active compounds read low 0.96 | locus YDL017W, strain CDC7, active compounds read low 0.974 | locus YDL028C, strain MPS1, active compounds read low 0.971 | [1] 0.992 | locus YDL108W, strain KIN28, active compounds read low 0.958 | locus YDL132W, strain cdc53, active compounds read low 0.972 | locus YDL214C, strain PRR2, active compounds read low 0.928 | locus YDR052C, strain DBF4, active compounds read low 0.995 | locus YDR054C, strain cdc34, active compounds read low 0.957 | locus YDR226W, strain ADK1, active compounds read low 0.985 | locus YDR477W, strain SNF1, active compounds read low 0.926 | locus YER123W, strain YCK3, active compounds read low 0.919 | locus YER133W, strain GLC7, active compounds read low 0.955 | locus YFL009W, strain cdc4, active compounds read low 0.967 | locus YFL029C, strain CAK1, active compounds read low 0.968 | locus YFR003C, strain YPI1, active compounds read low 0.968 | locus YFR019W, strain FAB1, active compounds read low 0.932 | locus YFR028C, strain CDC14, active compounds read low 0.958 | locus YGR040W, strain KSS1, active compounds read low 0.921 | locus YGR052W, strain FMP48, active compounds read low 0.979 | locus YGR092W, strain DBF2, active compounds read low 0.923 | [2] 0.938 | locus YHR079C, strain IRE1, active compounds read low 0.924 | locus YHR082C, strain KSP1, active compounds read low 0.986 | locus YHR205W, strain SCH9, active compounds read low 0.89 | locus YIL147C, strain SLN1, active compounds read low 0.963 | locus YJL095W, strain BCK1, active compounds read low 0.962 | locus YJL128C, strain PBS2, active compounds read low 0.955 | locus YJL157C, strain FAR1, active compounds read low 0.929 | locus YJR016C, strain ILV3, active compounds read low 0.966 | locus YJR066W, strain TOR1 (second series), active compounds read low 0.903 | locus YJR066W, strain TOR1, active compounds read low 0.972 | locus YKL048C, strain ELM1, active compounds read low 0.949 | locus YKL067W, strain YNK1, active compounds read low 0.941 | locus YKL101W, strain HSL1, active compounds read low 0.916 | locus YKL193C, strain SDS22, active compounds read low 0.963 | locus YKL203C, strain TOR2, active compounds read low 0.998 | locus YLR133W, strain CKI1, active compounds read low 0.913 | locus YLR403W, strain SFP1, active compounds read low 0.892 | locus YML070W, strain DAK1, active compounds read low 0.901 | locus YMR001C, strain CDC5, active compounds read low 0.967 | locus YMR205C, strain PFK2 (second series), active compounds read low 0.939 | locus YMR277W, strain FCP1, active compounds read low 0.966 | locus YNL006W, strain LST8, active compounds read low 0.978 | locus YNL020C, strain ARK1, active compounds read low 0.917 | locus YNL161W, strain CBK1, active compounds read low 0.963 | locus YNL183C, strain NPR1, active compounds read low 0.943 | locus YNL207W, strain RIO2, active compounds read low 0.968 | locus YNL222W, strain SSU72, active compounds read low 0.967 | locus YNL307C, strain MCK1 (second series), active compounds read low 0.925 | locus YOL078W, strain AVO1, active compounds read low 0.972 | locus YOL136C, strain PFK27, active compounds read low 0.91 | locus YOR061W, strain CKA2, active compounds read low 0.929 | locus YOR119C, strain RIO1, active compounds read low 0.966 | locus YOR231W, strain MKK1, active compounds read low 0.887 | locus YOR329C, strain SCD5, active compounds read low 0.976 | locus YPL031C, strain PHO85, active compounds read low 0.92 | locus YPL153C, strain RAD53, active compounds read low 0.925 | locus YPL204W, strain HRR25, active compounds read low 0.909 | locus YPL209C, strain IPL1, active compounds read low 0.967 | locus YPL256C, strain CLN2, active compounds read low 0.872 | locus YPR025C, strain CCL1, active compounds read low 0.967 | locus YPR106W, strain ISR1, active compounds read low 0.958 | locus YPR111W, strain DBF20, active compounds read low 0.952 | strain NNK1, active compounds read low 0.967 | strain TSCII, active compounds read low 0.969
active: locus YLR113W, strain HOG1, active compounds read low 0.832
